Measurements reported in PubChem BioAssay AID602342 (Broad Institute, 2012).
Screen size: about 340,000 compounds; about 1,000 (0.29%) were called active. The sample holds actives, similar compounds and a random draw of the others, so the mix is not that of the screen.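 How the source made its calls: active means mean replicate activation score at least 90 and every replicate individually at or above 90; inconclusive means only one of the two criteria met; inactive means neither criterion met.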

experiment: compounds raising miR-122 luciferase sensor output – cell-based, single point, plate reader, miR-122 inhibitor project, primary screen (AID 602342); details: Huh7 miR-122 Renilla luciferase sensor, 48 h, stronger effect = higher value, neutral wells = 0, positive control = 100; at 16.7 µM unless noted;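 further: higher luciferase means less miR-122 activity so hits act as miR-122 inhibitors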

SMILES | activation (reporter increase)
COc1ccc(NC(=O)Nc2ccc3c(c2)C(=O)N([C@H](C)CO)C[C@H](C)[C@H](CN(C)S(=O)(=O)c2ccc(OC)cc2)O3)cc1 | -11.1% (inactive)
Cc1ccccc1-c1cnc2c(c1)C(=O)N([C@@H](C)CO)C[C@@H](C)[C@@H](CN(C)CC1CCOCC1)O2 | -4.12% (inactive)
O=C(CN1CCOCC1)Nc1ccc(NC(=O)CN2CCOCC2)c(Cl)c1 | 4.91% [at 12.5 µM] (inactive)
CCOc1ccc(C)cc1S(=O)(=O)NC1CCCCCC1 | 67.9% [at 12.5 µM] (inactive)
COCC(=O)Nc1ccc2c(c1)C(=O)N(C)[C@H]1CC[C@@H](CC(=O)NCc3cccc(F)c3)O[C@H]1CO2 | 62.5% (inactive)
CCOc1ccccc1CNS(=O)(=O)c1cc(-c2cc(C)no2)ccc1C | 54.4% [at 12.5 µM] (inactive)
O=C(c1cccnc1)N1C[C@H]2[C@@H](c3ccccc31)[C@@H](CO)N2C(=O)Nc1ccccc1F | -2.82% (inactive)
Cc1c(C)c(C)c(S(=O)(=O)NCCc2ccccn2)c(C)c1C | 107% [at 12.5 µM] (active)
Cc1ccc(S(=O)(=O)NC2CCCCCC2)cc1C(N)=O | 62.2% [at 12.5 µM] (inactive)
COc1ccc(S(=O)(=O)Nc2ccc3c(c2)OCO3)cc1Cl | 37.2% [at 12.5 µM] (inactive)
COc1ccc(NS(=O)(=O)c2ccc(NC(=S)NC(=O)CC(C)C)cc2)cc1 | 161% [at 12.5 µM] (active)
CC(C)CNS(=O)(=O)c1ccc(CCC(=O)NCc2ccc(Cl)cc2)cc1 | 15.1% [at 12.5 µM] (inactive)
CCCC(=O)Nc1nc2ccc(NC(=O)c3c(F)c(F)c(OC)c(F)c3F)cc2s1 | 143% [at 12.5 µM] (active)
COc1ccc(C)cc1S(=O)(=O)Nc1cccc(Cl)c1Cl | 66.7% [at 12.5 µM] (inactive)
C[C@@H]1CN([C@@H](C)CO)C(=O)c2cc(NC(=O)Cc3ccccc3)ccc2O[C@@H](C)CCCCO[C@H]1CN(C)C(=O)Cc1ccccc1 | 0.724% (inactive)
Cn1cnc([N+](=O)[O-])c1Sc1n[nH]c(N)n1 | -3.18% [at 12.5 µM] (inactive)
Cc1cc(C(=O)CCC(=O)NNC(=O)c2ccccc2O)c(C)s1 | -0.772% [at 12.5 µM] (inactive)
CCS(=O)(=O)c1ccc(O)c(NC(=O)COc2ccc(Cl)cc2)c1 | 2.08% [at 12.5 µM] (inactive)
Cc1sc2ncnc(SCC(=O)NC3CCS(=O)(=O)C3)c2c1C (stereo not given) | -0.478% [at 12.5 µM] (inactive)
COc1ccc(S(=O)(=O)N(C)C[C@H]2OCCCC[C@@H](C)Oc3ccc(NC(=O)CCC(F)(F)F)cc3C(=O)N([C@@H](C)CO)C[C@H]2C)cc1 | 16.9% (inactive)
COc1ccccc1C(=O)Nc1ccccc1C(=O)Nc1ccccc1 | 1.44% [at 12.5 µM] (inactive)
CC(C)NC(=O)Nc1ccc2c(c1)C(=O)N([C@H](C)CO)C[C@H](C)[C@@H](CN(C)S(=O)(=O)c1ccc(F)cc1)OCCCC[C@H](C)O2 | -3.83% (inactive)
COc1ccc(S(=O)(=O)Nc2ccc3c(c2)C(=O)N([C@@H](C)CO)C[C@@H](C)[C@H](CN(C)C(=O)CCC(F)(F)F)OCCCC[C@H](C)O3)cc1 | -1.47% (inactive)
N#CCCN(C(=O)Nc1ccc(Cl)c(Cl)c1)C1CCCCC1 | -4.25% [at 12.5 µM] (inactive)
CCOC(=O)c1c(C)[nH]c(C)c1S(=O)(=O)NCCCc1ccco1 | 128% [at 12.5 µM] (active)

SMILES | activation (reporter increase)
CO[C@H]1CN(C)C(=O)c2ccc(NS(=O)(=O)c3ccccc3C)cc2OC[C@H](C)NC[C@H]1C | 6.89% (inactive)
CC1=C(C)CC(C(=O)NNC(=O)c2ccccc2O)C(C(=O)O)C1 (stereo not given) | 151% [at 12.5 µM] (active)
Cc1ccc(-c2ccc3c(c2)O[C@@H](CN(C)C(=O)CC2CC2)[C@@H](C)CN([C@@H](C)CO)S3(=O)=O)cc1 | 12.9% (inactive)
C[C@@H]1CCCCO[C@H](CN(C)Cc2ccccc2)[C@H](C)CN([C@H](C)CO)C(=O)c2cc(NS(=O)(=O)c3ccc(Cl)cc3)ccc2O1 | -12.3% (inactive)
CCCNc1ncnc2sc(C)c(C)c12 | 122% [at 12.5 µM] (active)
C[C@H](CO)N1C[C@H](C)[C@@H](CN(C)C(=O)C2CC2)Oc2ncc(-c3cccc(F)c3)cc2C1=O | -1.71% (inactive)
COc1ccccc1-c1cc(NC(C)=O)c2ncc(-c3ccc(F)cc3)n2c1 | 5.94% [at 12.5 µM] (inactive)
CS(=O)(=O)N(CC(=O)Nc1ccc(F)cc1)C1CCCCC1 | 0.106% [at 12.5 µM] (inactive)
CN1CCN(C(=O)C[C@H]2C[C@@H]3c4cc(NS(=O)(=O)c5ccc(F)cc5)ccc4O[C@@H]3[C@@H](CO)O2)CC1 | -5.91% (inactive)
COc1ccc(S(=O)(=O)Nc2cccc3c2O[C@H](CN(C)Cc2ccc4c(c2)OCO4)[C@H](C)CN([C@@H](C)CO)C3=O)cc1 | 2.28% (inactive)
C[C@@H]1CN([C@@H](C)CO)C(=O)Cc2cc(NC(=O)C3CC3)ccc2O[C@H]1CN(C)C(=O)NC1CCCCC1 | 0.966% (inactive)
COc1ccc(C)cc1S(=O)(=O)Nc1cc2c3c(c1)CCC(=O)N3CCC2 | 150% [at 12.5 µM] (active)
COc1cccc(-c2cnc3c(NC(C)=O)cc(-c4cc(F)ccc4OC)cn23)c1 | 36.5% [at 12.5 µM] (inactive)
COc1ccc(OCC(=O)NCCc2ccc(S(N)(=O)=O)cc2)cc1 | -15.2% [at 12.5 µM] (inactive)
NC(=O)c1cc(S(=O)(=O)NCCCc2ccco2)cs1 | 2.02% [at 12.5 µM] (inactive)
Cc1noc(C)c1S(=O)(=O)Nc1ccc(C(=O)O)cc1 | 0.153% [at 12.5 µM] (inactive)
Cc1noc(C)c1S(=O)(=O)NCCc1ccc(S(N)(=O)=O)cc1 | -7.32% [at 12.5 µM] (inactive)
Cc1cc(C)cc(NS(=O)(=O)c2ccc(F)cc2)c1 | 117% [at 12.5 µM] (active)
COc1ccc(C(=O)Nc2ccccc2C(=O)N/N=C/c2ccccc2OC)cc1 | 115% [at 12.5 µM] (active)
C[C@@H]1CCCCO[C@H](CN(C)C(=O)NC2CCCCC2)[C@@H](C)CN([C@H](C)CO)C(=O)c2cc(NC(=O)CCC(F)(F)F)ccc2O1 | 4.05% (inactive)
Cc1ccc(C(=O)Nc2ccccc2-c2ccccc2)cc1S(=O)(=O)Nc1ccccc1 | 94% [at 12.5 µM] (active)
CC(=O)Nc1ccc2nc(NC(=O)CS(=O)(=O)c3ccc(F)cc3)sc2c1 | 5.07% [at 12.5 µM] (inactive)
CCCC#Cc1cnc2c(c1)C(=O)N([C@H](C)CO)C[C@H](C)[C@H](CN(C)S(=O)(=O)c1cn(C)cn1)O2 | -3.62% (inactive)
O=C(NNC(=O)c1ccccc1O)c1ccccc1O | 530% [at 12.5 µM] (active)
CC1CCCCC1NC(=O)COc1ccc(C#N)cc1 (stereo not given) | -5.71% [at 12.5 µM] (inactive)
